Source: PubChem (National Center for Advancing Translational Sciences (NCATS))
Hits are enriched below; roughly 11% of the tested compounds scored in any of these assays.
VDR inh = Inhibitors of the vitamin D receptor (VDR): qHTS; VDR-SRC2-3 peptide fluorescence polarization, 2 h; Potency, µM, actives largely listed as inhibitors; hit rate 0.93% among 400,000; AID 504847, 2011
Target sequence (P11473 whole entry, looked up): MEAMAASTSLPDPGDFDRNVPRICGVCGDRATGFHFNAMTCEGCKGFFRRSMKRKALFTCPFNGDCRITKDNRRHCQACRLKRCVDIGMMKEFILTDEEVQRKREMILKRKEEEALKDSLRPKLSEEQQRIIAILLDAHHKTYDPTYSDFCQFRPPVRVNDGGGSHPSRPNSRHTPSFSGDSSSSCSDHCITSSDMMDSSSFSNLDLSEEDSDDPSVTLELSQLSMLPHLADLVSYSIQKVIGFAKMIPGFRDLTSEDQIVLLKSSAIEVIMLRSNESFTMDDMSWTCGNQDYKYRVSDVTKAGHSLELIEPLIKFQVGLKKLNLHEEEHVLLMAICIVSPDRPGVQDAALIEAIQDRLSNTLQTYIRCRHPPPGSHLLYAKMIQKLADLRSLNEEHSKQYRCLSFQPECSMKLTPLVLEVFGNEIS
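Inhibition of the VDR/SRC2-3 peptide interaction is quantified by fluorescence polarization. Compounds (23 nl, pintool) incubate with the reagents for 2 hours at ambient room temperature.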
BAZ2B block = qHTS Assay for Inhibitors of BAZ2B; Bromodomain adjacent to zinc finger domain protein 2B (Homo sapiens), Q9UIF8; AlphaScreen BAZ2B-H3K14Ac peptide displacement; Potency, µM (titrated, usually from 114 µM), usual class: inhibitors; hit rate 4.4% among 360,000; note: nearly all actives have a fitted effect of over 60% in size
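In this displacement format the biotinylated H3(5-23) peptide acetylated at Lys14 serves as ligand at 50 nM, with BAZ2B at 50 nM in PBS pH 7.4 containing 0.01% Tween-20. Donor and acceptor beads are 10 ug/mL final.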
G9a block = qHTS Assay for Inhibitors of Histone Lysine Methyltransferase G9a; G9a H3K9 monomethylation, AlphaScreen, 2 h; Potency, µM (highest dose often 102 µM), usual class: inhibitors; hit rate 8.8% among 350,000; note: nearly all actives have a fitted effect of over 75% in size
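AlphaScreen read-out: biotin-H3K9 peptide (500 nM) methylation by 20 nM enzyme with 20 uM SAM, 2 h at room temperature after 15 min compound preincubation; anti-monomethyl H3K9 antibody plus donor/acceptor beads, 10 min dark.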
JMJD2A Tudor = qHTS Assay for Inhibitors of JMJD2A-Tudor Domain; AlphaScreen JMJD2A-Tudor / H3K4me3 peptide binding; Potency, µM (doses to about 114 µM), most hits filed as inhibitors; hit rate 4.4% among 390,000; note: nearly all actives have a fitted effect of over 50% in size
HP1b chromo inh = HTS for Inhibitors of HP1-beta Chromodomain Interactions with Methylated Histone Tails | Chromobox protein homolog 1 (Homo sapiens), P83916 | AlphaScreen HP1-beta / biotin-H3K9me3 peptide binding | AID 540317, 2011 | hit rate 0.56% among 390,000 | Potency, µM (titrated, usually from 114 µM), actives largely listed as inhibitors; note: nearly all actives have a fitted effect of over 70% in size
Target sequence (P83916 whole entry, looked up): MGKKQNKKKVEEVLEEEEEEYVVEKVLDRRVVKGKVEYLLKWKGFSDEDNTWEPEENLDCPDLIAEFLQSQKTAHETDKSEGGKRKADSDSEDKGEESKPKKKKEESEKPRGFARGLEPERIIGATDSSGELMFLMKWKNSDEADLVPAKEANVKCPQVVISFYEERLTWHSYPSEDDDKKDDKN
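HP1-beta protein (50 nM final) preincubated 30 min at room temperature with biotinylated H3(1-18)K9me3 peptide (50 nM) in PBS pH 7.4, 0.01% Tween-20, then compound added for 30 min. AlphaScreen streptavidin donor/nickel chelate acceptor beads (10 ug/mL final), 30 min dark, luminescence read.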
PLK1 PBD inh = qHTS for Inhibitors of PLK1-PDB (polo-like kinase 1 - polo-box domain): Primary Screen; Serine/threonine-protein kinase PLK1 (Homo sapiens), P53350; Plk1 PBD binding of FITC phosphopeptide, fluorescence polarization; Potency, µM, usual class: inhibitors; hit rate 2.8% among 360,000; AID 720504, 2013; note: series mostly up to about 57 µM; nearly all actives have a fitted effect of over 65% in size
Hits are given with their value; . = inactive; ? = inconclusive; / = no result given; [ ] = remark or other dose. Calls come from the whole dose curve; as a rule, active = well fitted curve in the direction sought with a large enough effect; inconclusive = small, poorly fitted or top-dose-only effect, or another doubt; inactive = no such curve, though single readings can be large; an effect the other way counts as inactive or inconclusive.

SMILES	VDR inh	BAZ2B block	G9a block	JMJD2A Tudor	HP1b chromo inh	PLK1 PBD inh
Cc1ccc(Oc2ccc(NS(=O)(=O)c3cccc(C(=O)O)c3)cc2)cc1	.	/	/	.	.	.
C=C1C(C2(C)C=CC(=O)C(C)(C)C2CC(=O)OC)CC[C@@]2(C)C(c3ccoc3)OC(=O)C3OC132 (some centres not stated)	.	/	/	/	/	/
O=C(c1cccs1)N(Cc1ccco1)c1ccc(O)cc1	.	/	/	.	.	/
CCC1CCCCN1S(=O)(=O)c1cc(C(=O)Nc2ccc(C)c(F)c2)ccc1F (configuration not stated)	.	.	.	.	.	/
Cc1ccc([N+](=O)[O-])cc1S(=O)(=O)N1CCNCC1	.	.	.	.[11.4 µM]	.	15µM
O=C1NC[C@@H](CCCCN2C[C@H](Cc3ccc(O)cc3)N(Cc3ccccc3)C(=O)C2=O)N(CCc2ccc(O)cc2)C1=O	/	/	/	/	/	.
CC(=O)c1c(C)[nH]c(C(=O)COC(=O)c2cc(C)oc2C)c1C	.	?	.[12.7 µM]	.	.	.
C[C@H](NC(=O)c1nc[nH]c1C(=O)N[C@@H](Cc1ccccc1)C(=O)OC(C)(C)C)C(=O)OCc1ccccc1	.	.	.	.	.	.
O=C(C1CCCN(S(=O)(=O)c2cccs2)C1)N1CCN(c2ccccc2F)CC1 (configuration not stated)	.	.	.	.	.	/
COc1ccc(/C=C2\Sc3ccc(C(=O)N4CCOCC4)cc3N(C)C2=O)cc1	.	.	.	56µM	.	.
Cc1cccc(-c2noc(-c3cccnc3NCc3ccc(Cl)cc3)n2)c1	.	?	.	?	.	/
COc1ccc2[nH]c3c(=O)n(CCCCC(=O)NCCN4CCCC4)c(=S)[nH]c3c2c1	.	.	?	5.6µM	?	.
O=C(NCC1COc2ccccc2O1)c1c[nH]c2ccc(S(=O)(=O)N3CCOCC3)cc2c1=O (configuration not stated)	.	.	?	.	.	.
Cc1cc(C)c2c(N)c(C(=O)Nc3ccccc3Br)sc2n1	.	.	/	.	.	.
O=C1CC(/C=C/c2ccccn2)=Nc2ccccc2N1	.	?	45µM	45µM	.	?
O=C(N=C1SC2CS(=O)(=O)CC2N1CCc1ccccc1)C1CCCCC1 (configuration not stated)	.	.	.	.	.	.
CCC(C)Sc1nnc(Cc2cc(=O)[nH]c(=O)[nH]2)n1-c1ccc(F)cc1 (configuration not stated)	.	.	40µM	.	.	.
CCC(=O)N1CCC1(C)C(=O)Nc1cccc(OC)c1OC (configuration not stated)	/	/	/	/	/	.
CC(C)c1ccc(OCC(=O)NCCO)cc1	?	.	.	?	?	27µM
CCN(CC)c1ccc(NC(=O)C2CCN(S(=O)(=O)c3cnc[nH]3)CC2)c(C)c1	.	/	11µM	?	.	/
O=C(Nc1cccc(S(=O)(=O)N2CCCCC2)c1)c1ccco1	.	.	.[12.7 µM]	.	.	.
CCOC(=O)CCCCCC(=O)Nc1ccc2c(c1)C(=O)N([C@@H](C)CO)C[C@@H](C)[C@H](CN(C)C(=O)c1ccncc1)OCCCC[C@H](C)O2	/	/	/	/	/	.
O=C(COc1ccccc1)NCC(c1ccco1)N1CCN(c2ccccc2)CC1 (configuration not stated)	.	.	45µM	?	.	.
Cc1ncsc1CCC(=O)N1CCCC(Nc2ccc(C(C)C)cc2)C1 (configuration not stated)	.	.	50.1µM	.	.	.
O=C(NNc1ccccc1C(F)(F)F)c1sccc1Cl	.	/	/	.	.	/
SMILES	VDR inh	BAZ2B block	G9a block	JMJD2A Tudor	HP1b chromo inh	PLK1 PBD inh
Cc1nnc2ccc(-c3ccc(NC(=O)c4ccc(Cl)nc4)cc3)nn12	/	.	79.4µM	/	/	/
CCOC(Cn1ccc(=O)[nH]c1=O)OCC	.	.	/	.	.	.
CCOc1ccc(C(c2c(O)cc(C)n(CCOC)c2=O)N2CCN(c3ccc(F)cc3)CC2)cc1 (configuration not stated)	.	.	18µM	.	.	/
CCCCNS(=O)(=O)c1ccc2nc(NC(=O)c3cccnc3)sc2c1	.	.	.	.	.	/
COc1ccc(O)c(CN2CCC(n3nccc3NC(=O)c3ccccc3Cl)CC2)c1	.	.	?	.	.	.
COc1ccc2c(c1)Cc1c-2cc(Br)c(N)c1Br	/	/	/	/	/	.
COc1ccc(-n2c(CNC(=O)c3cc(OC)c(OC)c(OC)c3)n[nH]c2=S)cc1	.	?	8.9µM	7.1µM	.	.
COc1ccc(NS(=O)(=O)c2cc(NC(=O)c3ccco3)ccc2N2CCCC2)cc1	.	.	40µM	.	.	.
CCN(C(=O)CSc1nnnn1-c1ccccc1)c1c(N)n(Cc2ccccc2)c(=O)[nH]c1=O	.	.	13µM	.	.	.
O=C(/C=C/c1ccco1)Nc1ccc(Cl)c(S(=O)(=O)N2CCOCC2)c1	.	?	50.1µM	?	.	.
CCc1ccc(S(=O)(=O)c2cn(Cc3ccccc3)c3cc(N4CCCC4)c(F)cc3c2=O)cc1	.	.	.	.	.	/
Cn1nc(-c2ccccc2)cc1NC(=O)CCCC(=O)O	.	.	.	.	.	.
CCC(C)c1ccc(-n2c(=O)c3ccccc3n3c(=S)[nH]nc23)cc1 (configuration not stated)	.	.	1.1µM	.	.	21µM
COC(=O)/C(=C\C=C\c1ccccc1)NC(=O)c1ccccc1	.	.	.	25.1µM	.	13.4µM
COC(=O)c1ccc(NC(=O)CSc2ccccc2)cc1	50.1µM	.	.	31.6µM	?	21.2µM
O=C(O)CCc1ccc(-c2ccccc2)n1CC(=O)Nc1ccccc1C(F)(F)F	.	.	.	.	.	/
O=C(Nc1ccccc1[N+](=O)[O-])c1nc[nH]c1C(=O)NCCO	.	56.2µM	14.1µM	?	.	.
CCNC(=O)c1nc[nH]c1C(=O)NCC	.	.	.	39.8µM	.	.
COC(=O)c1c(NC(=O)C2COc3ccccc3O2)sc2c1CCN(Cc1ccccc1)C2 (configuration not stated)	.	.	79.4µM	?	.	.
